Legend:
Assay in all cases: growth AUC relative to DMSO control (median of replicates) (fraction); higher = more growth (less inhibition), active = hit call of the paper
Settings in all cases: 20 µM; 24 h;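 active = AUC reduced over 20% with Padj below 0.05 in at least 2 of 3 replicates; inactive = otherwise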
Coprococcus comes = test system: Coprococcus comes
Summary of the method: (§1)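 Each value is the median of three biological replicates, grown on separate days, of a gut bacterial monoculture incubated anaerobically at 37 °C in mGAM with 20 µM compound (1% DMSO). Cultures started at OD600 0.05 and were read at OD600 hourly for 24 h, with the minimum OD set to 0. Area under the growth curve was normalised to the plate median of solvent-only wells, or to row and column medians on the industrial chemical plate.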

Escherichia coli ED1a = test system: Escherichia coli ED1a
Summary of the method: as §1

Escherichia coli IAI1 = test system: Escherichia coli IAI1
Summary of the method: as §1

Eubacterium rectale = test system: Eubacterium rectale
Summary of the method: as §1

[1] = test system: Fusobacterium nucleatum subsp. animalis
Summary of the method: as §1

Lactobacillus gasseri = test system: Lactobacillus gasseri
Summary of the method: as §1

Lactobacillus paracasei = test system: Lactobacillus paracasei
Summary of the method: as §1

Odoribacter splanchnicus = test system: Odoribacter splanchnicus
Summary of the method: as §1

[2] = test system: Parabacteroides distasonis
Summary of the method: as §1

Parabacteroides merdae = test system: Parabacteroides merdae
Summary of the method: as §1

Roseburia intestinalis = test system: Roseburia intestinalis
Summary of the method: as §1

Streptococcus salivarius = test system: Streptococcus salivarius
Summary of the method: as §1

Measured: growth AUC

Nc1c(Cl)c(Cl)c(Cl)c(Cl)c1Cl
inactive: Coprococcus comes 0.958 | Escherichia coli ED1a 0.986 | Escherichia coli IAI1 0.95 | Eubacterium rectale 1.01 | [1] 0.983 | Lactobacillus gasseri 0.972 | Lactobacillus paracasei 0.869 | Odoribacter splanchnicus 0.993 | [2] 1.04 | Parabacteroides merdae 0.971 | Roseburia intestinalis 0.986 | Streptococcus salivarius 0.983

CCOP(=S)(OCC)SCS(=O)(=O)C(C)(C)C
inactive: Coprococcus comes 0.991 | Escherichia coli ED1a 1.01 | Escherichia coli IAI1 0.966 | Eubacterium rectale 1.08 | [1] 0.964 | Lactobacillus gasseri 1.02 | Lactobacillus paracasei 1.03 | Odoribacter splanchnicus 0.979 | [2] 1.02 | Parabacteroides merdae 0.986 | Roseburia intestinalis 1.02 | Streptococcus salivarius 0.984

COC(=O)c1sccc1S(=O)(=O)NC(=O)Nc1nc(C)nc(OC)n1
inactive: Coprococcus comes 0.962 | Escherichia coli ED1a 0.97 | Escherichia coli IAI1 0.967 | Eubacterium rectale 1.14 | [1] 0.975 | Lactobacillus gasseri 0.859 | Lactobacillus paracasei 1.03 | Odoribacter splanchnicus 1.01 | [2] 0.969 | Parabacteroides merdae 0.973 | Roseburia intestinalis 0.947 | Streptococcus salivarius 0.859

CCOCN(C(=O)CCl)c1c(C)cccc1CC
inactive: Coprococcus comes 1.01 | Escherichia coli ED1a 1 | Escherichia coli IAI1 1.04 | Eubacterium rectale 0.983 | [1] 1.04 | Lactobacillus gasseri 1.03 | Lactobacillus paracasei 1.05 | Odoribacter splanchnicus 1.01 | [2] 1.03 | Parabacteroides merdae 0.974 | Roseburia intestinalis 1.01 | Streptococcus salivarius 1

O=C(NC(=O)c1c(F)cccc1F)Nc1ccc(OC(F)(F)C(F)OC(F)(F)F)c(Cl)c1 (centres undefined)
inactive: Coprococcus comes 1 | Escherichia coli ED1a 1.05 | Escherichia coli IAI1 1 | Eubacterium rectale 0.99 | [1] 0.986 | Lactobacillus gasseri 1.49 | Lactobacillus paracasei 0.958 | Odoribacter splanchnicus 0.983 | [2] 1.02 | Parabacteroides merdae 0.997 | Roseburia intestinalis 1.06 | Streptococcus salivarius 1.01

Cc1nnc(-c2ccccc2)c(=O)n1N
inactive: Coprococcus comes 1 | Escherichia coli ED1a 1 | Escherichia coli IAI1 0.995 | Eubacterium rectale 0.993 | [1] 0.998 | Lactobacillus gasseri 0.931 | Lactobacillus paracasei 0.972 | Odoribacter splanchnicus 1.06 | [2] 1 | Parabacteroides merdae 1.02 | Roseburia intestinalis 0.97 | Streptococcus salivarius 1.06

CC(C)(C)C(=O)C(Oc1ccc(Cl)cc1)n1cncn1 (centres undefined)
inactive: Coprococcus comes 1.03 | Escherichia coli ED1a 1.02 | Escherichia coli IAI1 1.02 | Eubacterium rectale 1.05 | [1] 0.974 | Lactobacillus gasseri 1.05 | Lactobacillus paracasei 1.02 | Odoribacter splanchnicus 1.04 | [2] 1.03 | Parabacteroides merdae 0.985 | Roseburia intestinalis 1.03 | Streptococcus salivarius 1.01

O=C(O)C1(O)c2ccccc2-c2ccc(Cl)cc21 (centres undefined)
inactive: Coprococcus comes 0.972 | Escherichia coli ED1a 0.998 | Escherichia coli IAI1 0.975 | Eubacterium rectale 0.947 | [1] 0.982 | Lactobacillus gasseri 1.05 | Lactobacillus paracasei 0.997 | Odoribacter splanchnicus 1.01 | [2] 0.979 | Parabacteroides merdae 0.987 | Roseburia intestinalis 0.991 | Streptococcus salivarius 0.982

CCOP(=O)(SC(C)CC)N1CCSC1=O (centres undefined)
inactive: Coprococcus comes 1 | Escherichia coli ED1a 0.984 | Escherichia coli IAI1 0.986 | Eubacterium rectale 0.862 | [1] 1.01 | Lactobacillus gasseri 0.997 | Lactobacillus paracasei 1.01 | Odoribacter splanchnicus 1.04 | [2] 1.05 | Parabacteroides merdae 1.01 | Roseburia intestinalis 1.03 | Streptococcus salivarius 1.02

CCCCN(CC)c1c([N+](=O)[O-])cc(C(F)(F)F)cc1[N+](=O)[O-]
inactive: Coprococcus comes 1.03 | Escherichia coli ED1a 0.994 | Escherichia coli IAI1 1 | Eubacterium rectale 0.864 | [1] 1.04 | Lactobacillus gasseri 1 | Lactobacillus paracasei 1.03 | Odoribacter splanchnicus 1.05 | [2] 1.06 | Parabacteroides merdae 1 | Roseburia intestinalis 1.04 | Streptococcus salivarius 1.03

COP(=O)(NC(C)=O)SC (centres undefined)
inactive: Coprococcus comes 0.979 | Escherichia coli ED1a 1.01 | Escherichia coli IAI1 0.993 | Eubacterium rectale 0.921 | [1] 0.99 | Lactobacillus gasseri 1.1 | Lactobacillus paracasei 1.02 | Odoribacter splanchnicus 0.999 | [2] 1.06 | Parabacteroides merdae 1.01 | Roseburia intestinalis 1.01 | Streptococcus salivarius 1.01

O=[N+]([O-])c1ccc(Oc2ccc(C(F)(F)F)cc2[N+](=O)[O-])cc1
inactive: Coprococcus comes 0.856 | Escherichia coli ED1a 0.964 | Escherichia coli IAI1 0.959 | Eubacterium rectale 0.88 | [1] 0.969 | Lactobacillus gasseri 0.977 | Lactobacillus paracasei 0.766 | Odoribacter splanchnicus 0.982 | [2] 0.957 | Parabacteroides merdae 0.953 | Roseburia intestinalis 0.928 | Streptococcus salivarius 0.985

Reference: the supplement of paper PMC12669032
